# Out of some 69,000 compounds screened, about 8,600 (12%) showed an effect of 50% or more. The entries come from a sample that favours strong results as a whole.
# Tested on: Plasmodium berghei
# Test: Screen against P. berghei liver stage (PbLuc), transformed with Luciferase, at 10uM
# Type: functional, HepG2
# Details: tested at 10 uM
row,SMILES,INHIBITION [%]
1,COCCN1C(=O)[C@@H]2CC[C@H]1CN(Cc1nnc(C3CC3)o1)C2,16.2
2,Nc1nccnc1CC1CCCN(Cc2ccnc3ccccc23)C1 (stereo not given),78.7
3,Fc1cccc(Cl)c1CNCCOc1ccccn1,27
4,CC(C)CCC(=O)Nc1ccc2oc(=O)n(CCN(C)C)c2c1,-34.8
5,CC(=O)Nc1cc2c(cc1C)OCO2,19.3
6,CC(C)NC1CCc2c(ccc(=O)n2CCN(C)C)C1 (stereo not given),-33
7,CCCS(=O)(=O)NC(C)c1cccc(-n2cccn2)c1 (stereo not given),29.3
8,O=C(c1ccncn1)N1C[C@H]2CCC[C@@]2(COCC2CCOCC2)C1,64.9
9,CN(Cc1cnn(C)c1)C(=O)c1ccnc(OC2CCC2)c1,46.4
10,Cn1cccc1C(=O)N1C[C@H]2CN(CC3CC3)C(=O)[C@H]2C1,2.26
11,COCCNCc1ccc(OCC(=O)NC(C)(C)C)cc1,51.6
12,Cc1c[nH]c(CN2CCOC(c3ccc(F)cc3)C2)c(C)c1=O (stereo not given),-3.96
13,CCN(CC)Cc1cnc2n1CCN(Cc1c(C)noc1C)CC2,27.5
14,COCCCC(=O)N(CCC(=O)O)Cc1ccc(F)c(F)c1,23.1
15,COCCNC(=O)[C@H]1C[C@@H]2CCN(c3ncccn3)C[C@H]2O1,-56.7
16,Cc1nc(C2CCCN(C(=O)c3ccc(N4CCCC4)nn3)C2)no1 (stereo not given),-19.4
17,COc1ccc(N2CCN(Cc3nc(CSC)no3)CC2=O)cc1,-42.9
18,COCC(=O)N1CC(c2n[nH]cc2C)C1,-41.1
19,CCCc1n[nH]c(C2CN(C(=O)c3ccc(C)[nH]c3=O)CCO2)n1 (stereo not given),40.2
20,CC(NCC(N)=O)c1c(F)cccc1Cl (stereo not given),67.1
21,CN(CC(N)=O)C(=O)C1Cc2cc(Cl)ccc2O1 (stereo not given),-5.64
22,Cc1cccc(CO[C@@H]2CC[C@H]3[C@H]2OCCN3Cc2cc(C)on2)n1,-46.8
23,CC1CN(C)CCN1C(=O)NCCCn1ccnc1 (stereo not given),60.1
24,Cc1ccc(N2CCCC3(COCCN(c4ccccn4)C3)C2)nn1 (stereo not given),17.2
25,C[C@H]1CN(C(=O)c2cccc(F)c2Cl)CCN1S(C)(=O)=O,61.1
26,Cc1nnc2n1CCN(C(C)c1nnc(-c3cccs3)o1)C2 (stereo not given),13.5
27,COCC1CC2(CCN(c3ccc(C)nn3)CC2)CN1C(C)C (stereo not given),16.8
28,Cc1csc(CN2C[C@@H]3COC[C@]3(COCC(=O)N(C)C)C2)n1,-2.35
29,CCCOC(=O)N1CCCC(c2nnc(CN3CCOCC3)n2C)C1 (stereo not given),31.2
30,COc1ncccc1CN1CCc2[nH]nc(C(=O)N3CCCC3C)c2C1 (stereo not given),-12.2

# Source: ChEMBL document CHEMBL4513216, “Probing the Open Global Health Chemical Diversity Library for Multistage-Active Starting Points for Next-Generation Antimalarials” (ACS Infect Dis, 2020)
